7 compounds from PubChem BioAssay (EPA / NIEHS) can be followed below.

The nature of test [1]: BSK_hDFCGF_SRB: Viability Assessment in the BioMAP Diversity Plus: hDFCGF Assay (AID 2283061).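 Note: cells exposed to compound for 24 h before the read.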 As to conditions: primary human foreskin fibroblasts. The method, boiled down: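 Cells were dosed with test chemical, cultured 24 h, fixed with 10% TCA, then stained with 0.1% SRB and read at 560 nm. The fibroblasts were human foreskin primary cells, and DMSO served as baseline.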

Read-out in test [2]: TIMP metallopeptidase inhibitor 1 (TIMP1), TIMP1 (gene 7076)
Briefly: BSK_hDFCGF_TIMP1: BioMAP Diversity Plus: hDFCGF Assay for TIMP metallopeptidase inhibitor 1 (TIMP1) Biomarker Activity (AID 2283062). To be noted: primary human foreskin fibroblasts; actives raise or lower the signal. Summed up:
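Fibroblasts from human foreskin are treated with test chemical and harvested at 24 h. TIMP-1 is quantified by ELISA, and gain or loss of signal is scored against DMSO.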

Read-out in test [3]: Monokine induced gamma interferon (MIG), CXCL9 (gene 4283)
Briefly: BSK_hDFCGF_MIG: BioMAP Diversity Plus: hDFCGF Assay for Monokine induced gamma interferon (MIG) Biomarker Activity (AID 2283063). To be noted: primary human foreskin fibroblasts; actives raise or lower the signal. Summed up:
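MIG signal, determined by ELISA, reflects 24 h chemical exposure of human skin primary fibroblasts. DMSO serves as negative control and baseline.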

Read-out in test [4]: Matrix Metallopeptidase 1 (MMP1), MMP1 (gene 4312)
Briefly: BSK_hDFCGF_MMP1: BioMAP Diversity Plus: hDFCGF Assay for Matrix Metallopeptidase 1 (MMP1) Biomarker Activity (AID 2283064). As to conditions: primary human foreskin fibroblasts; actives raise or lower the signal. Summed up:
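Primary human foreskin fibroblasts exposed to chemicals for 24 h; MMP1 measured by ELISA. Cytotoxicity tracked by SRB staining in parallel cultures; bidirectional fit relative to DMSO.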

Read-out in test [5]: Vascular cell adhesion molecule 1 (VCAM1), VCAM1 (gene 7412)
Briefly: BSK_hDFCGF_VCAM1: BioMAP Diversity Plus: hDFCGF Assay for Vascular cell adhesion molecule 1 (VCAM1) Biomarker Activity (AID 2283065).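 For AC50: VCAM-1 protein level quantified by ELISA after 24 h chemical exposure.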 To be noted: primary human foreskin fibroblasts; actives raise or lower the signal. Summed up: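 Cells are dosed, cultured for 24 h, then VCAM-1 is quantified by ELISA; signal increases and decreases are both fitted relative to DMSO.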

Read-out in test [6]: Plasminogen activator inhibitor-1 (PAI1), SERPINE1 (gene 5054)
Briefly: BSK_hDFCGF_PAI1: BioMAP Diversity Plus: hDFCGF Assay for Plasminogen activator inhibitor-1 (PAI1) Biomarker Activity (AID 2283066). To be noted: primary human foreskin fibroblasts; actives raise or lower the signal. The method, boiled down:
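Human foreskin fibroblast primary cells, 24 h chemical exposure; PAI-1 measured by ELISA. Bidirectional fitting relative to DMSO; parallel cultures stained with SRB for total protein to flag overt cytotoxicity.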

Read-out in test [7]: Intercellular Adhesion Molecule 1 (ICAM1), ICAM1 (gene 3383)
Briefly: BSK_KF3CT_ICAM1: BioMAP Diversity Plus: KF3CT Assay for Intercellular Adhesion Molecule 1 (ICAM1) Biomarker Activity (AID 2283067). As to conditions: primary human keratinocytes with fibroblasts; actives raise or lower the signal. The method, boiled down:
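Dose the keratinocyte/fibroblast co-culture, wait 24 h, measure ICAM-1 by ELISA, then fit increases or decreases against DMSO. Cytotoxicity is checked in parallel cultures by SRB total-protein staining.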

Read-out in test [8]: Interferon-gamma inducible Protein 10 (IP10), CXCL10 (gene 3627)
Briefly: BSK_KF3CT_IP10: BioMAP Diversity Plus: KF3CT Assay for Interferon-gamma inducible Protein 10 (IP10) Biomarker Activity (AID 2283068). To be noted: primary human keratinocytes with fibroblasts; actives raise or lower the signal. The method, boiled down:
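KF3CT co-culture (keratinocytes + foreskin fibroblasts), 24 h compound, IP-10 by ELISA; bidirectional fit vs DMSO baseline.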

Test [9] can be described thus: BSK_KF3CT_SRB: Viability Assessment in the BioMAP Diversity Plus: KF3CT Assay (AID 2283069).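 Note: fitted for both signal gain and loss against DMSO baseline.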 As to conditions: primary human keratinocytes with fibroblasts. The method, boiled down: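 Human keratinocyte and foreskin fibroblast co-culture exposed to chemical for 24 h. Total protein measured in parallel cultures by 0.1% sulforhodamine B staining after 10% TCA fixation, read at 560 nm; bidirectional fit relative to DMSO.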

Read-out in test [10]: Interleukin-1 alpha (IL1a), IL1A (gene 3552)
As to the kind of experiment: BSK_KF3CT_IL1a: BioMAP Diversity Plus: KF3CT Assay for Interleukin-1 alpha (IL1a) Biomarker Activity (AID 2283070). To be noted: primary human keratinocytes with fibroblasts; actives raise or lower the signal. The method, boiled down:
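Primary human keratinocyte plus foreskin fibroblast co-culture, dosed and measured at 24 h in 96-well plates. IL-1a level quantified by ELISA; bidirectional fit relative to DMSO.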

Read-out in test [11]: TIMP metallopeptidase inhibitor 2 (TIMP2), TIMP2 (gene 7077)
As to the kind of experiment: BSK_KF3CT_TIMP2: BioMAP Diversity Plus: KF3CT Assay for TIMP metallopeptidase inhibitor 2 (TIMP2) Biomarker Activity (AID 2283071). As to conditions: primary human keratinocytes with fibroblasts; actives raise or lower the signal. Summed up: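 Co-culture of human primary keratinocytes and foreskin fibroblasts, measured 24 h after chemical dosing. TIMP-2 quantified by ELISA and fitted in both directions relative to DMSO. Cytotoxicity checked in parallel cultures by SRB total-protein staining.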

Read-out in test [12]: C-C motif chemokine 2 (Homo sapiens) (UniProt P13500)
As to the kind of experiment: BSK_KF3CT_MCP1: BioMAP Diversity Plus: KF3CT Assay for Monocyte Chemoattractant Protein 1 (MCP1/CCL2) Biomarker Activity (AID 2283073). As to conditions: primary human keratinocytes with fibroblasts; actives raise or lower the signal. Summed up:
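Keratinocytes and foreskin fibroblasts were co-cultured, dosed with chemical, and sampled 24 h later. MCP-1 was quantified by ELISA, and the endpoint was analyzed with bidirectional fitting using DMSO as negative control.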

Read-out in test [13]: Matrix Metallopeptidase 9 (MMP9), MMP9 (gene 4318)
Briefly: BSK_KF3CT_MMP9: BioMAP Diversity Plus: KF3CT Assay for Matrix Metallopeptidase 9 (MMP9) Biomarker Activity (AID 2283074).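 For AC50: MMP9 protein level quantified by ELISA in the co-culture.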 To be noted: primary human keratinocytes with fibroblasts; actives raise or lower the signal. Summed up:
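Human keratinocyte and foreskin fibroblast co-culture exposed to chemicals for 24 h; MMP9 biomarker measured by ELISA, bidirectional fitting relative to DMSO; cytotoxicity tracked by SRB total protein staining in parallel cultures.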

Read-out in test [14]: urokinase plasminogen activator (uPA), PLAU (gene 5328)
Briefly: BSK_KF3CT_uPA: BioMAP Diversity Plus: KF3CT Assay for urokinase plasminogen activator (uPA) Biomarker Activity (AID 2283075). To be noted: primary human keratinocytes with fibroblasts; actives raise or lower the signal. Summed up: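 Primary human keratinocyte/foreskin fibroblast co-culture exposed to chemical; uPA measured by ELISA at 24 h. Bidirectional fit versus DMSO, with parallel SRB total-protein staining for cytotoxicity.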

Read-out in test [15]: CD40, CD40 (gene 958)
Briefly: BSK_LPS_CD40: BioMAP Diversity Plus: LPS Assay for CD40 Biomarker Activity (AID 2283076). As to conditions: primary human HUVEC with PBMC; actives raise or lower the signal. The method, boiled down:
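CD40 signal, measured by ELISA, is fitted in both directions relative to DMSO vehicle. The system is an LPS-driven human vascular primary co-culture of endothelial cells and PBMC, sampled 24 h after compound addition.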

Read-out in test [16]: E-selectin (Homo sapiens) (UniProt P16581)
As to the kind of experiment: BSK_LPS_Eselectin: BioMAP Diversity Plus: LPS Assay for Eselectin Biomarker Activity (AID 2283077). To be noted: primary human HUVEC with PBMC; actives raise or lower the signal. Summed up: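 Signal of E-selectin, detected by ELISA, served as the endpoint; cells were umbilical vein endothelium with PBMC, read 24 h after treatment. DMSO defined baseline, and both increases and decreases were fitted.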

Read-out in test [17]: Interleukin-8 (IL8), CXCL8 (gene 3576)
Briefly: BSK_LPS_IL8: BioMAP Diversity Plus: LPS Assay for Interleukin-8 (IL8) Biomarker Activity (AID 2283078). To be noted: primary human HUVEC with PBMC; actives raise or lower the signal. The method, boiled down:
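Endothelial cells and PBMC from human donors are co-cultured, treated with chemicals and LPS, then assayed for IL-8 by ELISA after 24 h. Parallel SRB staining (0.1% SRB after 10% TCA fixation, 560 nm) flags cytotoxicity.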

A short description of test [18]: BSK_LPS_SRB: Viability Assessment in the BioMAP Diversity Plus: LPS Assay (AID 2283079).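 Note: total protein by sulforhodamine B absorbance as a cytotoxicity measure; measured one day after compound addition; fitted in both directions against DMSO so loss or gain of signal counts.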 As to conditions: primary human HUVEC with PBMC. The method, boiled down:
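Overt cytotoxicity was gauged by sulforhodamine B total-protein staining in a primary human vascular endothelial and mononuclear cell co-culture 24 h post-dosing. Activity was fitted in both directions relative to DMSO.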

Read-out in test [19]: Interleukin-1 alpha (IL1a), IL1A (gene 3552)
As to the kind of experiment: BSK_LPS_IL1a: BioMAP Diversity Plus: LPS Assay for Interleukin-1 alpha (IL1a) Biomarker Activity (AID 2283080). To be noted: primary human HUVEC with PBMC; actives raise or lower the signal. Summed up:
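Measured: IL-1 alpha via ELISA at 24 h in LPS-activated human umbilical vein endothelium–PBMC co-culture. Baseline: DMSO, bidirectional fitting.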

Read-out in test [20]: Transforming growth factor beta 1 (TGFb1), TGFB1 (gene 7040)
As to the kind of experiment: BSK_KF3CT_TGFb1: BioMAP Diversity Plus: KF3CT Assay for Transforming growth factor beta 1 (TGFb1) Biomarker Activity (AID 2283072). To be noted: primary human keratinocytes with fibroblasts; actives raise or lower the signal. Summed up:
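Human keratinocyte/foreskin fibroblast co-culture; TGF-b1 measured by ELISA 24 h after dosing, fitted bidirectionally versus DMSO. Cytotoxicity checked in parallel cultures by total protein (SRB staining, 560 nm).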

Each structure is given as a SMILES string. Activity calls are given as the source filed them. Rule for the calls: active = hit-call score of the fitted dose curve at least 0.9, where 1 is the maximum; inactive = score below 0.9.

Sequence of E-selectin (Homo sapiens) (P16581 whole entry, looked up): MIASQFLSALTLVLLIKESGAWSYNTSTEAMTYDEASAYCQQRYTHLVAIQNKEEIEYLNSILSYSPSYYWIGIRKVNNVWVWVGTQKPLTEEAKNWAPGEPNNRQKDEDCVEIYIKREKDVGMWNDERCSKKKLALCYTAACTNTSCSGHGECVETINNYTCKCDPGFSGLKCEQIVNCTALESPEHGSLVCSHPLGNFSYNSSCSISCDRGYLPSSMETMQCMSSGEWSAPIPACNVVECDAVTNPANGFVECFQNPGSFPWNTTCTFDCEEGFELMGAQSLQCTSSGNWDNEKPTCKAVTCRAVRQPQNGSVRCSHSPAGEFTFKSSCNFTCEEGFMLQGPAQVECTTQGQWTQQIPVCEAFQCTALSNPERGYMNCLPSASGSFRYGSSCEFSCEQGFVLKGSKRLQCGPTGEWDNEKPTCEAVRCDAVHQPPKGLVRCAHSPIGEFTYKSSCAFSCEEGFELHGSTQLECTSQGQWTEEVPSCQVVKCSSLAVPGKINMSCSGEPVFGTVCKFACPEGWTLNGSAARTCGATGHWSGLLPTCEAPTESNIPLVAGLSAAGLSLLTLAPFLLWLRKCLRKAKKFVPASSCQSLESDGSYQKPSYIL

Take `O=S(=O)(O)c1ccc(N=Nc2c(O)ccc3cc(S(=O)(=O)O)ccc23)cc1`: the result in test [1], in test [2], in test [3], in test [4], in test [5] and in test [6] was inactive. Also, the outcome in test [7], in test [8], in test [9], in test [10], in [11] and in test [12] was inactive. Moreover, the result in [13], in test [14], in test [15], in test [16], in test [17] and in test [18] was inactive. Further, the result in test [19] was inactive.
Take `OCCNCCO`: the result in test [1], in test [2], in test [3], in test [4], in [5] and in test [6] was inactive. Further, the outcome in test [7], in test [8], in test [9], in test [10], in test [11] and in test [20] was inactive. Besides, the outcome in test [12], in test [13], in test [14], in test [15], in test [16] and in [18] was inactive. Besides, the outcome in test [19] was inactive.
`Cc1ccc(S(=O)(=O)NC(=O)NN2CCCCCC2)cc1`: the result in test [1], in [2], in test [3], in test [4], in test [5] and in [6] was inactive. Besides, the result in test [7], in test [8], in test [9], in test [10], in test [11] and in test [12] was inactive. Also, the result in test [13], in [14], in [15], in test [16], in [17] and in [18] was inactive. In addition, in [19], the outcome was inactive.
For the compound `OC(Cn1cncn1)(Cn1cncn1)c1ccc(F)cc1F`, the outcome in [1], in test [2], in test [3], in test [4], in test [5] and in test [6] was inactive. The result in test [7], in test [8], in test [9], in test [10], in test [11] and in test [12] was inactive. For the same compound, the result in test [13], in [14], in test [15], in [16], in [17] and in test [18] was inactive. The outcome in test [19] was inactive.
`C[C@]12C=CC(=O)C=C1CC[C@H]1[C@@H]3C[C@@H](O)[C@](O)(C(=O)CO)[C@@]3(C)C[C@H](O)[C@@]12F`: the result in [1], in test [2], in test [3], in test [5], in [6] and in test [7] was inactive. Moreover, the result in [8], in test [9], in [10], in [11], in test [20] and in [12] was inactive. Moreover, the outcome in test [13], in [14], in [15], in test [16], in [18] and in [19] was inactive. In addition, in test [4], the AC50 (commonly the concentration giving half of the maximal activity seen) was 0.148 µM (active).
As for `CCCCCCCCCCCCCCCCOS(=O)(=O)O`, the AC50 in test [1] is 13.7 µM (active); in [2], 18.2 µM (active); in [3], 13.1 µM (active); in test [4] it was 16.6 µM (active); in test [5] it was 5.95 µM (active); in test [6] it was 9.1 µM (active). For the same compound, the AC50 in test [7] was 14.9 µM (active); in [8] it was 11.9 µM (active); in test [9], 15.8 µM (active); in test [10], 15.6 µM (active); in [11], 19.5 µM (active); in test [12] it was 16.8 µM (active). Moreover, the AC50 in test [13] was 18.5 µM (active); in test [14] it was 15.6 µM (active). Further, the result in test [15], in test [16], in test [17], in [18] and in test [19] was inactive.
For the compound `Cn1cc[nH]c1=S`, the outcome in [1], in test [2], in [3], in test [4], in test [5] and in test [6] was inactive. Besides, the outcome in [7], in [8], in test [9], in test [10], in [11] and in test [12] was inactive. In addition, the outcome in test [13], in test [14], in test [15], in [16], in test [17] and in test [18] was inactive. Besides, the outcome in test [19] was inactive.
